# Assay results from PubChem BioAssay AID1159580 (chemical genetic matrix, 2015).
# Out of some 5,500 compounds screened, about 2,000 (36%) were called active. Another 18% or so got no clear call; they are omitted. Some of the results follow. Unmarked numbers belong to inactive results. Cut-off read from the data, not from the text of the source: active = normalized growth mostly below about 0.91 (no sharp cut-off); inconclusive = no clear call, values can overlap the other calls; inactive = mostly above about 0.92.
# Experiment: chemical genetic growth profiling, strain panel (AID 1159580);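 note: tested at 20 µM; growth read once vehicle control cultures reached saturation at 30 °C; 1 = growth at the plate median or of vehicle wells; lower values mean less growth of the strain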
# Conditions: growth OD
smiles,measurement,setting,value
Cc1cc(O)ccc1Cl,normalized growth,"S. cerevisiae deletion strains, locus YKL009W, strain mrt4, active compounds read low",0.979
same,normalized growth,"S. cerevisiae deletion strains, locus YKL068W, active compounds read low",1
same,normalized growth,"S. cerevisiae deletion strains, locus YKL085W, strain MDH1 (second series), active compounds read low",0.998
same,normalized growth,"S. cerevisiae deletion strains, locus YKL085W, strain MDH1, active compounds read low",0.998
same,normalized growth,"S. cerevisiae deletion strains, locus YKL160W, strain elf1, active compounds read low",1.02
same,normalized growth,"S. cerevisiae deletion strains, locus YKR001C, strain vps1, active compounds read low",0.937
same,normalized growth,"S. cerevisiae deletion strains, locus YKR026C, strain gcn3, active compounds read low",1.01
same,normalized growth,"S. cerevisiae deletion strains, locus YKR091W, strain srl3, active compounds read low",1.03
same,normalized growth,"S. cerevisiae deletion strains, locus YLL001W, strain dnm1, active compounds read low",0.992
same,normalized growth,"S. cerevisiae deletion strains, locus YLL026W, active compounds read low",0.987
same,normalized growth,"S. cerevisiae deletion strains, locus YLL041C, strain sdh2, active compounds read low",1
same,normalized growth,"S. cerevisiae deletion strains, locus YLR027C, strain aat2, active compounds read low",1
same,normalized growth,"S. cerevisiae deletion strains, locus YLR039C, strain RIC1, active compounds read low",0.874
same,normalized growth,"S. cerevisiae deletion strains, locus YLR058C, strain SHM2, active compounds read low",1.02
same,normalized growth,"S. cerevisiae deletion strains, locus YLR102C, strain apc9, active compounds read low",1
same,normalized growth,"S. cerevisiae deletion strains, locus YLR113W, strain HOG1, active compounds read low",0.965
same,normalized growth,"S. cerevisiae deletion strains, locus YLR221C, strain rsa3, active compounds read low",0.994
same,normalized growth,"S. cerevisiae deletion strains, locus YLR258W, strain gsy2, active compounds read low",1.01
same,normalized growth,"S. cerevisiae deletion strains, locus YLR262C, strain YPT6 (second series), active compounds read low",0.814 (active)
same,normalized growth,"S. cerevisiae deletion strains, locus YLR262C, strain YPT6, active compounds read low",0.904
same,normalized growth,"S. cerevisiae deletion strains, locus YLR268W, strain sec22, active compounds read low",0.991
same,normalized growth,"S. cerevisiae deletion strains, locus YLR320W, strain mms22, active compounds read low",0.959
same,normalized growth,"S. cerevisiae deletion strains, locus YLR330W, strain CHS5, active compounds read low",1
same,normalized growth,"S. cerevisiae deletion strains, locus YLR342W, strain FKS1 (second series), active compounds read low",0.986
same,normalized growth,"S. cerevisiae deletion strains, locus YLR342W, strain FKS1, active compounds read low",0.982
same,normalized growth,"S. cerevisiae deletion strains, locus YLR357W, strain rsc2, active compounds read low",1.08
same,normalized growth,"S. cerevisiae deletion strains, locus YLR370C, strain arc18, active compounds read low",1.01
same,normalized growth,"S. cerevisiae deletion strains, locus YLR371W, strain rom2, active compounds read low",1
same,normalized growth,"S. cerevisiae deletion strains, locus YLR384C, strain iki3, active compounds read low",0.993
same,normalized growth,"S. cerevisiae deletion strains, locus YLR418C, strain cdc73, active compounds read low",1.02
same,normalized growth,"S. cerevisiae deletion strains, locus YML016C, strain PPZ1, active compounds read low",1
same,normalized growth,"S. cerevisiae deletion strains, locus YML032C, strain rad52, active compounds read low",0.981
same,normalized growth,"S. cerevisiae deletion strains, locus YML120C, strain ndi1, active compounds read low",1
same,normalized growth,"S. cerevisiae deletion strains, locus YML124C, strain tub3, active compounds read low",0.994
same,normalized growth,"S. cerevisiae deletion strains, locus YMR058W, strain fet3, active compounds read low",0.965
same,normalized growth,"S. cerevisiae deletion strains, locus YMR078C, strain ctf18, active compounds read low",1.01
same,normalized growth,"S. cerevisiae deletion strains, locus YMR125W, strain sto1, active compounds read low",1.13 [resistant] (active)
same,normalized growth,"S. cerevisiae deletion strains, locus YMR129W, active compounds read low",1.02
same,normalized growth,"S. cerevisiae deletion strains, locus YMR205C, strain PFK2, active compounds read low",0.987
same,normalized growth,"S. cerevisiae deletion strains, locus YMR223W, strain ubp8, active compounds read low",1.01
same,normalized growth,"S. cerevisiae deletion strains, locus YMR231W, strain pep5, active compounds read low",1.02
same,normalized growth,"S. cerevisiae deletion strains, locus YMR263W, strain SAP30, active compounds read low",1.02
same,normalized growth,"S. cerevisiae deletion strains, locus YMR307W, strain GAS1, active compounds read low",0.957
same,normalized growth,"S. cerevisiae deletion strains, locus YNL067W, strain RPL9B, active compounds read low",1.02
same,normalized growth,"S. cerevisiae deletion strains, locus YNL071W, strain lat1, active compounds read low",1.01
same,normalized growth,"S. cerevisiae deletion strains, locus YNL153C, strain GIM3, active compounds read low",1.03
same,normalized growth,"S. cerevisiae deletion strains, locus YNL183C, strain NPR1, active compounds read low",0.896
same,normalized growth,"S. cerevisiae deletion strains, locus YNL209W, strain ssb2, active compounds read low",1
same,normalized growth,"S. cerevisiae deletion strains, locus YNL233W, strain BNI4, active compounds read low",1.01
same,normalized growth,"S. cerevisiae deletion strains, locus YNL248C, strain rpa49, active compounds read low",1.02
same,normalized growth,"S. cerevisiae deletion strains, locus YNL250W, strain rad50, active compounds read low",0.996
same,normalized growth,"S. cerevisiae deletion strains, locus YNL271C, strain bni1, active compounds read low",1.01
same,normalized growth,"S. cerevisiae deletion strains, locus YNL298W, strain CLA4, active compounds read low",0.95
same,normalized growth,"S. cerevisiae deletion strains, locus YNL307C, strain MCK1, active compounds read low",1
same,normalized growth,"S. cerevisiae deletion strains, locus YNL322C, strain KRE1 (second series), active compounds read low",1.06
same,normalized growth,"S. cerevisiae deletion strains, locus YNL322C, strain KRE1, active compounds read low",0.999
same,normalized growth,"S. cerevisiae deletion strains, locus YNR049C, strain mso1, active compounds read low",0.999
same,normalized growth,"S. cerevisiae deletion strains, locus YNR052C, strain pop2, active compounds read low",1
same,normalized growth,"S. cerevisiae deletion strains, locus YOL012C, strain htz1",1.23
same,normalized growth,"S. cerevisiae deletion strains, locus YOL147C, strain pex11, active compounds read low",0.997
same,normalized growth,"S. cerevisiae deletion strains, locus YOR001W, strain rrp6, active compounds read low",0.991
same,normalized growth,"S. cerevisiae deletion strains, locus YOR061W, strain CKA2, active compounds read low",0.999
same,normalized growth,"S. cerevisiae deletion strains, locus YOR069W, strain VPS5, active compounds read low",1.01
same,normalized growth,"S. cerevisiae deletion strains, locus YOR070C, strain gyp1, active compounds read low",0.993
same,normalized growth,"S. cerevisiae deletion strains, locus YOR080W, strain dia2, active compounds read low",1.02
same,normalized growth,"S. cerevisiae deletion strains, locus YOR083W, strain WHI5, active compounds read low",0.936
same,normalized growth,"S. cerevisiae deletion strains, locus YOR106W, strain vam3, active compounds read low",0.976
same,normalized growth,"S. cerevisiae deletion strains, locus YOR136W, strain idh2, active compounds read low",0.999
same,normalized growth,"S. cerevisiae deletion strains, locus YOR144C, strain elg1, active compounds read low",1
same,normalized growth,"S. cerevisiae deletion strains, locus YOR184W, strain ser1, active compounds read low",0.982
same,normalized growth,"S. cerevisiae deletion strains, locus YOR231W, strain MKK1, active compounds read low",0.937
same,normalized growth,"S. cerevisiae deletion strains, locus YOR265W, strain rbl2, active compounds read low",1.01
same,normalized growth,"S. cerevisiae deletion strains, locus YOR270C, strain vph1, active compounds read low",1.01
same,normalized growth,"S. cerevisiae deletion strains, locus YOR290C, strain snf2, active compounds read low",1.02
same,normalized growth,"S. cerevisiae deletion strains, locus YOR316C, strain cot1, active compounds read low",1.01
same,normalized growth,"S. cerevisiae deletion strains, locus YPL051W, strain arl3, active compounds read low",0.992
same,normalized growth,"S. cerevisiae deletion strains, locus YPL078C, strain atp4, active compounds read low",0.938
same,normalized growth,"S. cerevisiae deletion strains, locus YPL106C, strain sse1, active compounds read low",1.1
same,normalized growth,"S. cerevisiae deletion strains, locus YPL240C, strain hsp82, active compounds read low",1.02
same,normalized growth,"S. cerevisiae deletion strains, locus YPL256C, strain CLN2, active compounds read low",0.968
same,normalized growth,"S. cerevisiae deletion strains, locus YPR119W, strain clb2, active compounds read low",1
same,normalized growth,"S. cerevisiae deletion strains, locus YPR141C, strain kar3, active compounds read low",1
same,normalized growth,"S. cerevisiae deletion strains, locus YPR163C, strain tif3, active compounds read low",1
same,normalized growth,"S. cerevisiae deletion strains, locus YPR167C, strain met16, active compounds read low",0.994
same,normalized growth,"S. cerevisiae deletion strains, strain wtn01, active compounds read low",0.974
same,normalized growth,"S. cerevisiae strains, strain wild type, active compounds read low",1.01
